Tau ThT inhib: qHTS for Inhibitors of Tau Fibril Formation, Thioflavin T Binding. AID 1460, 2008. 270,000 tested, 2.1% active. Potency, µM (doses to about 57.4 µM), inactives show at the highest dose activity, negative = inhibition, most hits filed as inhibitors. recombinant tau K18 P301L, heparin-induced fibrillization, ThT fluorescence; also: nearly all actives have a fitted effect of over 55% in size
Target sequence (P10636 561-689 P618L limits assumed): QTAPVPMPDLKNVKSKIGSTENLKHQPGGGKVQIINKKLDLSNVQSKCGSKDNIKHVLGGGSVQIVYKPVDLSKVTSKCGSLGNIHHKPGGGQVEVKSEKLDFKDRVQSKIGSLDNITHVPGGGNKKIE
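Heparin-induced (20 uM) aggregation of recombinant human K18 P301L tau, 15 uM unlabeled with 0.24 uM labeled, pH 7 acetate buffer, 6 hr at 37 C with compound. Fibrils quantified by 30 uM ThT fluorescence after 1 hr ambient incubation.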
TRb SRC2 PPI: qHTS for Inhibitors of the Interaction of Thyroid Hormone Receptor and Steroid Receptor Coregulator 2 | Thyroid hormone receptor beta (Homo sapiens), P10828 | TRbeta-SRC2 peptide binding, fluorescence polarization; receptor liganded with 1 µM T3 | Potency, µM (titrated, usually from 106 µM), inactives show top-dose activity change, negative = inhibition, actives largely listed as inhibitors | 280,000 tested, 0.065% active | AID 1469, 2008;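 also: plate controls were bound peptide for no effect and peptide without receptor for full effect; nearly all actives have a fitted effect of over 50% in size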
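Read-out is fluorescence polarization (555 nm excitation, 632 nm emission) of a Texas Red SRC2 coactivator peptide; loss of signal reflects blocked binding to human TRb ligand-binding domain in the presence of 1 uM T3.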
Tau fluor counter: Counterscreen qHTS for Inhibitors of Tau Fibril Formation, Fluorescence Polarization; Potency, µM (highest dose often 57.7 µM), inactives show top-dose activity change, negative = decrease; tau K18 P301L (four-repeat tau fragment) Alexa594 fluorescence, heparin fibrillization; AID 1463, 2008; 280,000 tested, 0.93% active; also: nearly all actives have a fitted effect of over 55% in size
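Human K18 P301L tau (15 uM unlabeled plus 0.24 uM Alexa 594-labeled, final) in 100 mM sodium acetate pH 7 was mixed with compound and 20 uM heparin and incubated 6 hr at 37 C.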
Tau fibril FP: qHTS for Inhibitors of Tau Fibril Formation, Fluorescence Polarization; Potency, µM (series often up to 57.7 µM), for the others: at the highest dose activity, negative = inhibition, hits mostly inhibitors; 280,000 tested, 0.39% active; Microtubule-associated protein tau (Homo sapiens), P10636; AID 1468, 2008; K18 P301L tau heparin fibrillization, Alexa594 FP, 6 h; also: nearly all actives have a fitted effect of over 55% in size
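Human tau K18 […] P301L fragment, 15 uM unlabeled plus 0.24 uM Alexa 594-labeled tau (final), with compound and 20 uM heparin in 100 mM sodium acetate pH 7; 6 hr at 37 C, then Alexa 594 FP read.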
RGS12 GoLoco inh: qHTS Assay for Inhibitors of RGS12 GoLoco Motif Activity (Red Fluorophore); 230,000 tested, 0.44% active; Guanine nucleotide-binding protein G(i) subunit alpha-1 (Homo sapiens), P63096; Gai1:RGS12 GoLoco peptide FP, rhodamine, 10 min; Potency, µM (series often up to 61.6 µM), inactives show top-dose activity, negative = inhibition, usual class: inhibitors; active = well fitted inhibition curve with a large enough effect, not every such curve was filed as active; inactive = no such curve, though single readings can be large or run the other way; also: nearly all actives have a fitted effect of over 30% in size
Target sequence (P63096 whole entry, looked up): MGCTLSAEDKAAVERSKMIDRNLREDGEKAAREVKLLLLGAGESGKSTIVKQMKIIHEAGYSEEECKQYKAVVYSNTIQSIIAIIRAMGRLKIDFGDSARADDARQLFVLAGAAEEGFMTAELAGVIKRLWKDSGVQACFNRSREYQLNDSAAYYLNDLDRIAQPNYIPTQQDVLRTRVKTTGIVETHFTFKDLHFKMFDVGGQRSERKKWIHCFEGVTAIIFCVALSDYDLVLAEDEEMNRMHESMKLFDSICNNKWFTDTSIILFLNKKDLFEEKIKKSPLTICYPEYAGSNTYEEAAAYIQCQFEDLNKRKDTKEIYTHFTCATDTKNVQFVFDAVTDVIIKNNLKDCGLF
TexasRed fluor: Total Fluorescence Counterscreen for Inhibitors of the Interaction of Thyroid Hormone Receptor and Steroid Receptor Coregulator 2. TRb/SRC2 Texas Red total fluorescence interference. Potency, µM (series often up to 106 µM), for the others: top-dose fluorescence change, negative = quenching. 280,000 tested, 0.29% active. AID 1479, 2009; active = well fitted curve in either direction with a large enough effect; inconclusive = small, poorly fitted or top-dose-only effect
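Human TRβ ligand-binding domain (0.6 uM) and Texas Red SRC2 peptide (20 nM) in Tris buffer with 1 uM T3 and 5% DMSO were incubated with pinned compound for 5 hr at ambient temperature. Total fluorescence was computed as S + 2P (555/632 nm).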
Active calls of the source: *; ? = inconclusive; / = no result shown; [ ] = dose if it differs, or a comment. Shown are actives, neighbours in structure and some others; about 3.2% of the full set was active somewhere. Unless noted, calls follow the shape of the dose curve; as a rule, active = well fitted curve in the direction sought with a large enough effect; inconclusive = small, poorly fitted or top-dose-only effect, or another doubt; inactive = no such curve, though single readings can be large; an effect the other way counts as inactive or inconclusive. Unless noted, % is scaled to controls: 0 for no effect and ±100 for the full control effect; potency is read from the fitted curve at half-maximal effect.

SMILES | Tau ThT inhib | TRb SRC2 PPI | Tau fluor counter | Tau fibril FP | RGS12 GoLoco inh | TexasRed fluor
COc1cc2c(cc1OC)CN(c1ccc([N+](=O)[O-])cc1Cl)CC2 | 7.1µM* | -1% | ? | 0% | 2% | 1%
COc1cccc(-c2nnc3n2N=C(c2ccc(OC)cc2OC)CS3)c1 | / | -5% | / | / | / | -1%
CCc1ccccc1NC(=O)Cn1cc(S(=O)(=O)N2CCCC2)c(S(=O)(=O)N2CCCC2)c1 | 3% | 0% | -8% | -7% | / | -15%
COc1ccc2nc(NC(=O)c3ccc(-c4cccc([N+](=O)[O-])c4)o3)sc2c1 | 9% | 16% | 1% | 5% | 2.2µM* | -2%
C/C(=N/NC(=O)c1cc(O)c(O)c(O)c1)c1ccc([N+](=O)[O-])cc1 | 3.5µM* | 6% | ? | 3% | -9% | 0%
CCOc1cc(C(=O)Nc2ccc(NC(=O)c3cc4ccccc4o3)c(OC)c2)cc(OCC)c1OCC | -6% | -15% | -24% | -9% | / | 35µM*[quencher]
CCn1c(=O)c2sccc2n2c(CCC(=O)NCc3ccc(Cl)cc3)nnc12 | -5% | 4% | -9% | -7% | / | 9%
O=C(/C=C/c1ccc(O)c(O)c1)c1ccccc1O | 13µM* | 5% | ? | ? | 45% | -5%
O=C(O)CCN1C(=O)/C(=C\c2ccncc2)SC1=S | -20% | 4% | 4% | 2% | 5% | 1%
Cc1ccc(C(=O)c2coc3cc([N+](=O)[O-])c(O)c([N+](=O)[O-])c23)cc1 | 3.5µM* | -11% | -28% | -1% | -21% | ?
Cc1c(Br)c(=O)oc2c(Br)c(O)ccc12 | -6% | 7% | -2% | 2% | -1% | -2%
NNS(=O)(=O)c1ccc(Oc2ccc(S(=O)(=O)NN)cc2)cc1 | / | 8%[201 µM] | / | / | / | 5%[201 µM]
Cc1cc(OCc2nc3ccccc3s2)ccc1N | 14µM* | 3% | ? | -17% | 7% | -4%
Cc1noc(C)c1-c1nc(Nc2ccncc2)c2ccccc2n1 | -18% | -2% | -22% | ? | -23% | -3%
CCc1ccc2[nH]cc(S(=O)(=O)c3ccc(C(C)C)cc3)c(=O)c2c1 | 6% | -4% | ? | ? | / | -1%
CCN(CC)C(=O)COC(=O)c1cc(-c2ccco2)nc2ccccc12 | ? | 1% | -12% | -8% | 38% | 35µM*[quencher]
COc1ccc(Nc2nc(-c3c(C)nc4ncccn34)cs2)cc1 | 8.9µM* | -6% | ? | -2% | -1% | -3%
O=C(/C=C/NNC(=O)c1ccccc1)c1ccc(Br)cc1 | 25µM* | -21% | ? | 1% | 0% | 1%
COc1ccc(-c2noc(CNC(=O)c3ccc(OC)cc3OC)n2)cc1 | ? | -5% | -21% | -11% | / | 7%
Cc1c(Cl)cccc1NC(=O)N1CCN(Cc2cc(=O)n3nc(-c4ccccc4F)sc3n2)CC1 | ? | 0% | 5% | 4% | / | -1%
COC(=O)NC(CC(C)=O)c1ccc2c(c1)OCO2 (stereo not drawn) | -1%[11.5 µM] | 3%[11.2 µM] | -6%[11.6 µM] | -5%[11.6 µM] | / | 3%[11.2 µM]
COc1ccc(N2CCN(c3csc4ccccc4c3=O)CC2)cc1 | 11µM* | 4% | ? | -5% | / | 0%
C=CCN1C(=O)/C(=C\c2ccco2)C(C(=O)OC)=C1C | 1% | -7% | -5% | 4% | -28% | -1%
CC(=O)c1ccc(N2CCN(c3ncnc4c3c(-c3ccccc3)cn4-c3ccc(Cl)cc3)CC2)cc1 | -17% | -9% | -9% | -4% | / | 3%
CCc1ccc(NS(=O)(=O)c2ccc3[nH]cc(C(=O)NC4CCCC4)c(=O)c3c2)cc1 | 7% | 0% | ? | 11µM* | / | -2%
SMILES | Tau ThT inhib | TRb SRC2 PPI | Tau fluor counter | Tau fibril FP | RGS12 GoLoco inh | TexasRed fluor
CCC1=C2CC[C@H]3C(=O)N(C)C(=O)[C@H]3[C@H]2[C@@]2(C)C(=O)N(CC(=O)OC)C(=O)N2C1=O | -15% | -2% | -8% | 1% | 4% | -1%
Cc1c(C(=O)N2CCCC2)oc2c1-c1nn(CC(=O)NCc3ccccc3Br)cc1CC2 | -5% | -1% | -8% | 1% | / | -1%
COc1cccc(N2CCN(C(=O)c3ccc4c(=O)n(CCc5ccccc5)c(=O)[nH]c4c3)CC2)c1 | -3% | 2% | -16% | -10% | / | -1%
O=C1C(=O)N(C2CCN(C(=O)c3ccccc3F)CC2)CCN1Cc1ccc(F)cc1 | 3% | -1% | 0% | -1% | / | 0%
CN(C)c1ccc(NC(=O)Nc2csc3ccccc23)cc1 | 3.5µM* | 2% | 7.1µM*[quencher] | -13% | 4% | 4%
CC(C)OP(=O)(OC(C)C)C(Nc1ccc([N+](=O)[O-])cc1)c1cccc([N+](=O)[O-])c1 (stereo not drawn) | -14% | 3% | -21% | 1% | 4% | -3%
O=C(O)[C@H](Cc1ccc(O)c([N+](=O)[O-])c1)N1C(=O)c2ccccc2C1=O | / | / | / | / | -1%[14.2 µM] | /
CC[C@H](NC(C)C)[C@H](O)c1ccc(O)c(O)c1 | / | -3% | / | / | 4%[21.6 µM] | 0%
COc1cccc(CSc2nc3ccncc3n2CC(=O)Nc2ccc(OC)c(OC)c2OC)c1 | -13% | 5% | ? | 3% | / | -1%
O=C1N/C(=N\N=C\c2ccco2)SC1Cc1ccccc1[N+](=O)[O-] (stereo not drawn) | 7.1µM* | 6% | ? | ? | -1% | 0%
CC1=C(C#N)C(c2cccnc2)C2=C(N1)c1ccccc1C2=O (stereo not drawn) | ? | -3% | -14% | -10% | 9% | -4%
COC(=O)c1c(NC(=O)CN2CCC3(O)CCCCC3C2c2ccccc2OC)sc(C)c1C (stereo not drawn) | 19% | 11% | 16% | 7% | 21% | 1%
COc1cc(OC)c2cc(C(=O)N/N=C/c3cccc(OC)c3O)[nH]c2c1 | 5µM* | 3% | ? | ? | 6% | -18%
Cc1ccc2nc(-c3cccc(NS(C)(=O)=O)c3)cc(-c3ccccc3)c2c1 | -2% | -9%[53 µM] | -7% | -2% | 5% | 0.1µM*[quencher]
CCOC(=O)c1c(NC(C)=O)sc2c1CCCNC2=O | 6% | 5% | 1% | -1% | / | 1%
COc1cc(/C=C2\SC(=S)N(Nc3ncc(C(F)(F)F)cc3Cl)C2=O)ccc1O | 16µM* | ? | 14µM*[quencher] | -15% | 359% | 23%
CCCOC(=O)c1cccc(Nc2nc(CCC)cc(=O)[nH]2)c1 | -6% | -7% | ? | 22µM* | / | ?
O=C1c2c(O)cc(O)cc2O[C@H](c2ccc(O)c(O)c2)C1O (stereo partly drawn) | / | -1% | / | / | / | -5%
CCCCCCCCCCCCCCCCCC#N | / | -2%[201 µM] | / | / | / | 4%[201 µM]
COc1ccc(Oc2ncc3nc(CCc4ccccc4)c(=O)n(C)c3n2)cc1 | / | / | / | / | 5% | /

Screening results as filed in PubChem BioAssay.
